This is an account of results in PubChem BioAssay (NCATS).

Results filed as inconclusive are left out. Active and inactive are the calls of the source. Unless noted, the call rests on the fitted dose curve; in most records, active means well fitted curve in the direction sought with a large enough effect; inconclusive means small, poorly fitted or top-dose-only effect, or another doubt; inactive means no such curve, though single readings can be large; an effect the other way counts as inactive or inconclusive.

Experiment [1] has as its system Zika virus NS2B-NS3 protease (unlinked complex). The experiment is described as follows: Primary screen GU Rhodamine qHTS for Zika virus inhibitors: Unlinked NS2B-NS3 protease assay (AID 1347159). Further: nearly all actives have a fitted effect of over 60% in size. Further: potency means the concentration at half of the fitted maximal effect. On activity change, negative = inhibition: on the % scale 0 is the no-effect control and ±100 the full control effect. In short, it runs like this:
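Percent inhibition came from the 15-min rise in Rhodamine110 fluorescence (1.5 microM substrate, ~15% conversion), normalized to no-inhibitor and no-enzyme wells and Hill-fitted. Unlinked protease, 25 nM, pH 8.0 Tris buffer; compounds up to 114 microM, 15-min preincubation.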

A short description of experiment [2]: qHTS to identify inhibitors of the type 1 interferon - major histocompatibility complex class I in skeletal muscle: primary screen against the NCATS Mechanism Interrogation Plate v5.0 (MIPE) Libary (AID 1347411).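 Further: plate controls were vehicle for no effect and reference inhibitor for full effect; nearly all actives have a fitted effect of over 65% in size.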 In a few lines: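 IFN-beta-driven (4 ng/ml) HLA-B-HiBit expression in CRISPR-tagged C25cl48 myoblasts; compounds 11-pt, 1:3, max 46 uM, 24 hr exposure; lytic NanoLuc complementation luminescence.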
A general note: qHTS replaces the single test concentration by a dilution series.

Experiment [3] has as its target Cytochrome P450 2C9 (Homo sapiens) (UniProt P11712). The experiment is described as follows: Cytochrome P450 family 2 subfamily C member 9 (CYP2C9) small molecule antagonists: luciferase biochemical (cell-free) qHTS assay (AID 1645842; active means well fitted curve in the direction sought with a large enough effect in the repeat runs; an effect the other way counts as inactive or inconclusive; further: potency means the concentration at half of the fitted maximal effect; nearly all actives have a fitted effect of over 55% in size). In a few lines: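 P450-Glo CYP2C9 system: proluciferin substrate with enzyme in mix containing 0.4% BSA, 10 min at room temperature, then NADPH regeneration solution added and incubated 1 h at 37C. Detection reagent stopped reaction; luminescence read after 20 min as RLU.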

A short description of experiment [4]: qHTS drug screen for cell cycle checkpoint inhibitors in PARPi-resistant BRCA-mutant ovarian cancer cell lines. (AID 1963452; calls by dose curve; further: potency means the concentration at half of the fitted maximal effect). To be noted: PEO1/OlaR viability, CellTiter-Glo luminescence, 96 h; for Z-AUC: stronger effect = lower value. In short, it runs like this: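 PEO1, PEO4 and PEO1/OlaR ovarian cancer cells, 600 per well, exposed 96 h at 37C to a dilution series. Viability read by CellTiter-Glo luminescence, normalized to DMSO and empty wells; activity summarized as Z-AUC.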

For experiment [5], the system named is HaCat. The experiment is described as follows: Cytotoxic Profiling of Annotated Libraries Using Quantitative High-Throughput Screening (AID 1296008). Further: nearly all actives have a fitted effect of over 60% in size. Further: potency means the concentration at half of the fitted maximal effect. On max response: on the % scale 0 is the no-effect control and ±100 the full control effect. To be noted: Five cell lines viability, CellTiter-Glo ATP luminescence, 48-72 h; max response: stronger effect = lower value. In short, it runs like this:
(§1)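 Cytotoxicity was measured as CellTiter-Glo ATP luminescence, read after 10 min at room temperature. Compound treatment of the cells lasted 48 or 72 hr at 37 degrees Celsius in a qHTS format.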

Experiment [6] relates to HACAT. The experiment is described as follows: qHTS assay to identify novel small-molecules to repurpose for Merkel cell carcinoma treatment (AID 1296009). Further: nearly all actives have a fitted effect of over 60% in size. Particulars: MCC and control cell lines, CellTiter-Glo viability, 72 h; at 44.8 µM (top of the series) unless noted. In a few lines:
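Cell viability measured by CellTiter-Glo following 72 hr compound treatment at 37 degree celsius, with NPC and MIPE libraries tested in 8- and 11-point concentration series.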

Experiment [7] can be described thus: P-glycoprotein substrates identified in KB-8-5-11 adenocarcinoma cell line, qHTS therapeutic library screen (AID 1346987). Further: nearly all actives have a fitted effect of over 65% in size. Further: potency means the concentration at half of the fitted maximal effect. In short, it runs like this:
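Human cervical adenocarcinoma KB-8-5-11 cells, selected in colchicine to over-express P-gp and assayed without it, were exposed for 72 h to titrated compounds. An ATP-based luminescent viability signal gave AC50.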

For another experiment, the system named is CAOV3. Kind of experiment: Primary qHTS to identify gynecologic anti-cancer compounds using libraries of approved drugs and bioactive compounds (AID 1345084). Further: on the % scale 0 is the no-effect control and ±100 the full control effect; nearly all actives have a fitted effect of over 55% in size. Particulars: Gynecologic cancer cell panel viability, ATPlite luminescence, 48 h; series mostly up to 57.5 µM. In a few lines:
(§2)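 Five-concentration response, 48 h; readout is ATP-driven luciferase luminescence.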

The test system of the next experiment is SKOV3. The description is as above. Particulars: Gynecologic cancer cell panel viability, ATPlite luminescence, 48 h; series mostly up to 57.5 µM. In a few lines: as §2
(Cellular ATP, detected with luciferase, serves as a proxy for viable cell number.)

Experiment [8] can be described thus: Confirmatory screen GU Rhodamine qHTS for Zika virus inhibitors qHTS (AID 1347157). Further: potency means the concentration at half of the fitted maximal effect; nearly all actives have a fitted effect of over 70% in size. In short, it runs like this:
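A qHTS format was used, with compound concentrations ranging up to 114 microM. Each compound was preincubated with 25 nM NS2B-NS3 protease, and the substrate was then added at 1.5 microM. Curves were fitted with a 4-parameter Hill model.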

Experiment [9] is described as follows: Confirmatory screen NINDS Rhodamine qHTS for Zika virus inhibitors (AID 1347161). In a few lines: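 Single-chain NS2B-NS3 protease, 25 nM, pH 8.0; compounds preincubated 15 min. Activity: Rhodamine110 release from 1.5 microM substrate over 15 min, room temperature, data fitted to 4-parameter Hill.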
In experiment [10] the test system is Zika virus NS2B-NS3 protease (linked construct). Kind of experiment: 384 well plate NINDS Rhodamine confirmatory qHTS for Zika virus inhibitors (AID 1347164).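 Further: fluorescence from protease cleavage of Ac-LKRR-rhodamine 110 substrate; potency means the concentration at half of the fitted maximal effect; nearly all actives have a fitted effect of over 65% in size.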 In a few lines: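 Linked protease at a final 5 nM, 30 nM or 60 nM was preincubated ~15 min with compounds, then given 10 microM Ac-LKRR-Rhodamine 110. Fluorescence (ex 485/em 538 nm) after 25 min in the dark at room temperature.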

Experiment [11] concerns the target Catechol O-methyltransferase (Homo sapiens) (UniProt P21964). The experiment is described as follows: Confirmatory Screen for Target Class Profiling of Small Molecule Inhibitors of Methyltransferases (AID 1745852; calls by dose curve; further: potency means the concentration at half of the fitted maximal effect). To be noted: MTase-Glo luminescence, SAH detection, recombinant enzyme; measured here: COMT max response; stronger effect = lower value.
In experiment [12] the target is Guanidinoacetate N-methyltransferase (Homo sapiens) (UniProt Q14353). The description is as above. Particulars: activity change, negative = inhibition: at 57.3 µM (top of the series) unless noted.
Experiment [13] concerns the target Nicotinamide N-methyltransferase (Homo sapiens) (UniProt P40261). The experiment is described as above. Particulars: MTase-Glo luminescence, SAH detection, recombinant enzyme; measured here: NNMT max response; stronger effect = lower value.
The target of experiment [14] is Phenylethanolamine N-methyltransferase (Homo sapiens) (UniProt P11086). The description is as above. Particulars: MTase-Glo luminescence, SAH detection, recombinant enzyme; measured here: PNMT max response; stronger effect = lower value.
Chain of Phenylethanolamine N-methyltransferase (Homo sapiens) (P11086 whole entry, looked up): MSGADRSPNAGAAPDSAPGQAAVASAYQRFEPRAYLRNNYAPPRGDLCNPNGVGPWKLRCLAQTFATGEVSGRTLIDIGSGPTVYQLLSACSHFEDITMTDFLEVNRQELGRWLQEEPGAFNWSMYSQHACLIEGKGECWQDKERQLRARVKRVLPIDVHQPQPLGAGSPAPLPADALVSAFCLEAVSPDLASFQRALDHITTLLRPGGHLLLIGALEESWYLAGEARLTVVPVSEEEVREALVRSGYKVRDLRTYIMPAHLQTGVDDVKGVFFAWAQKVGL
The subject of a further experiment is NIH3T3. The experiment is described as follows: Cytotoxic Profiling of Annotated Libraries Using Quantitative High-Throughput Screening (AID 1296008). Further: nearly all actives have a fitted effect of over 60% in size. Further: potency means the concentration at half of the fitted maximal effect. On max response: on the % scale 0 is the no-effect control and ±100 the full control effect. Particulars: Five cell lines viability, CellTiter-Glo ATP luminescence, 48-72 h; max response: stronger effect = lower value. In short, it runs like this:
as §1

The test system of the next experiment is CRL-7250. The experiment is described as above. Particulars: Five cell lines viability, CellTiter-Glo ATP luminescence, 48-72 h; max response: stronger effect = lower value. In short, it runs like this:
as §1

Where [15] appears, read: measured here: PEO1 parental Z-AUC.

Chain of Cytochrome P450 2C9 (Homo sapiens) (P11712 whole entry, looked up): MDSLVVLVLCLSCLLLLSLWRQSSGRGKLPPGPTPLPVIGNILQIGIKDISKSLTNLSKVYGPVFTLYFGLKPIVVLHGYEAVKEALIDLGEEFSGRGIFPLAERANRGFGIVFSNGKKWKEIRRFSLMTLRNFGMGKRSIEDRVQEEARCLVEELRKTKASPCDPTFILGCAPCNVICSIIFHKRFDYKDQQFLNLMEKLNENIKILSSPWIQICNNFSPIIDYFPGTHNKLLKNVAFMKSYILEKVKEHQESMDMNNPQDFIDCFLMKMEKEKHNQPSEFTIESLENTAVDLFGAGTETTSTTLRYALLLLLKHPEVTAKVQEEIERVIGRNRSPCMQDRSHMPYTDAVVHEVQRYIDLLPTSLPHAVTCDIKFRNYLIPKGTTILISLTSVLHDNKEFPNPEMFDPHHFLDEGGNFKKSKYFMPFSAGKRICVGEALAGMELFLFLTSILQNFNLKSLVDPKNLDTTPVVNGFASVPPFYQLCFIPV
Chain of Catechol O-methyltransferase (Homo sapiens) (P21964 whole entry, looked up): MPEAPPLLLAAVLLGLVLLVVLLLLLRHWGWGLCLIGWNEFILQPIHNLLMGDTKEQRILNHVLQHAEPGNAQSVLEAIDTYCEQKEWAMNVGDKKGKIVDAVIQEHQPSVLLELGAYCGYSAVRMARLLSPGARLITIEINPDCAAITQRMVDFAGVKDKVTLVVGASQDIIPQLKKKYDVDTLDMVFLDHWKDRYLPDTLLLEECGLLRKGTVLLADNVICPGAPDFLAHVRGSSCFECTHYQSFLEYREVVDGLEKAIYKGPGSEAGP
Chain of Nicotinamide N-methyltransferase (Homo sapiens) (P40261 whole entry, looked up): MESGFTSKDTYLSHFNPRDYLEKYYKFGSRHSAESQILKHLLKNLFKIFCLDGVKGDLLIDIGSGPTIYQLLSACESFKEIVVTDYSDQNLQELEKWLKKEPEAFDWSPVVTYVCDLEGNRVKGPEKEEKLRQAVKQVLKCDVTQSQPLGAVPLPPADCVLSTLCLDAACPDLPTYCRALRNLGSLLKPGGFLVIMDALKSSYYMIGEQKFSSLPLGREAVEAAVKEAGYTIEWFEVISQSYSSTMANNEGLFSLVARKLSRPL

Regarding `COc1cc(-c2cc(-c3ccc(N4CCNCC4)cc3)cnc2C)cc(OC)c1OC`, the Potency entry in [1] and in [2] was “inactive” in each case. In experiment [3], the Potency was 19 µM (active). For the same molecule, the Z-AUC in experiment [4] was -1.12 (inactive); in experiment [4] (setting [15]), -0.592; in experiment [4] (measured here: PEO4 Z-AUC) it was -0.59. Also, the outcome in the experiment on HaCat [5] and in the experiment on HACAT [6] was “inactive” each time.
Consider `C=C1/C(=C/C=C2\CCC[C@]3(C)[C@@H]([C@H](C)/C=C/C(=O)C4CC4)CC[C@@H]23)C[C@@H](O)C[C@@H]1O`, for which the Potency entry (in experiment [7]; with CAOV3; with SKOV3) was “inactive” in each case. Moreover, the outcome in the experiment with HaCat [5] and in the experiment with HACAT [6] was “inactive” in each case.
Take `O=C(NCc1ccc(Oc2ccccc2)cc1)c1nc(-c2cc(Br)c(O)c(Br)c2)no1`: the Potency is 1.75 µM (active) in [8]; 2.82 µM (active) in experiment [1]; 2.21 µM (active) in [9]; 1.58 µM (active) in experiment [10]; 0.849 µM (active) in experiment [3]; 42.9 µM (active) in experiment [12]. Besides, the activity was -16.2% in experiment [11], -75.3% in experiment [13] and -0.151% in experiment [14]. The outcome with HaCat [5] and in the experiment on HACAT [6] was “inactive” in each case. Also, the Potency entry in the experiment with CAOV3 and with SKOV3 was “inactive” each time.
Turning to `COc1cc(O)ccc1OCCNCC(O)COc1cccc2[nH]c3ccccc3c12` (stereo not drawn), the Potency entry in experiment [1] is “inactive”. In addition, the outcome with HaCat [5] and with HACAT [6] was “inactive” in each case.
Consider `COCCOCCOc1ccc(C2=N[C@@](C)(C(=O)O)CS2)c(O)c1`, for which the Potency entry (in [1]; in the experiment on CAOV3) was “inactive” each time. Further, the max response with HaCat [5] was -22.3% (inactive).
As to `C[C@@H]1COCCN1c1cc(C2(S(C)(=N)=O)CC2)nc(-c2ccnc3[nH]ccc23)n1` (stereo partly drawn), the Potency in [4] was 2.75 µM (active); in the experiment with HaCat [5] it was 16.6 µM (active); in the experiment with NIH3T3, 4.17 µM (active). Further, the Z-AUC in experiment [4] (setting [15]) was -1.94; in [4] (measured here: PEO4 Z-AUC) it was -1.89.
For `CC1CCC2C(=CCC(O)C2(C)C)C1(C)Cc1c(O)cc(CO)c(C=O)c1O` (stereo not drawn), the figures for the Potency in experiment [8] and in [9] were 24.3 µM (active) and 27.3 µM (active), respectively. Further, the outcome with HaCat [5] and in the experiment on HACAT [6] was “inactive” each time. Moreover, in the experiment with SKOV3, the Potency entry was “inactive”.
With `CC1CCC2C(C)(C)C(O)CCC2(C)C12Cc1c(O)cc3c(c1O2)CN(C(CCCN=C(N)N)C(=O)O)C3=O` (stereo not drawn), the Potency entry (in experiment [1]; in the experiment with SKOV3) was “inactive” throughout. In addition, in the experiment with HaCat [5], the outcome is “inactive”. Further, in the experiment with HACAT [6], the outcome is “inactive [at 17.4 µM]”.
On to `Cc1ccccc1C(=O)Nc1ccc(C(=O)N2CCC[C@@H](O)c3cc(Cl)ccc32)c(C)c1`, for which the Potency result (in [1]; with CAOV3) was “inactive” in each case. Also, in experiment [3], the Potency is 12 µM (active). Also, the max response with CRL-7250 is -3.25% (inactive); with HaCat [5], -22.4% (inactive).
As to `Nc1ncnc2c1ncn2[C@@H]1O[C@H](CO)C[C@H]1O`, in [7], the Potency was 0.001 µM (active). Also, the Potency result in [1] and in experiment [2] was “inactive” each time. For the same molecule, the Z-AUC is 1.48 (inactive) in [4], 0.932 in [4] (setting [15]) and 0.673 in [4] (measured here: PEO4 Z-AUC). Further, the max response in the experiment on HaCat [5] was -125% (inactive).
